This note sets out measurements from PubChem BioAssay (NCI).

Where “and” joins values, the source holds several entries; their conditions need not be identical. Equal entries are not always repeated. Compounds without any hit were thinned out: in the full panel of roughly 83,000, 20% have a hit.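 Method: cells in 96-well plates; compound added at one concentration; 48 h incubation; percent growth measured; values under 10 scored active.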 Calls of active or inactive are those of the source.

Among the test systems are DU-145 prostate; K-562 leukemia; MALME-3M melanoma; MDA-MB-231 breast; RXF 393 renal; SF-268 CNS; SF-295 CNS; SF-539 CNS; UACC-257 melanoma; M14 melanoma.
Experiment in all cases: NCI-60 one-dose screen, 48 h (100 = growth as untreated, 0 = no growth, -100 = all killed)

For `CCN(Cc1ccccc1)c1ccc(/C=C2\COc3ccccc3C2=O)cc1`, the growth in the experiment on DU-145 prostate (10 µM) was 101% (inactive); with DU-145 prostate (100 µM) it was 47.8% (inactive); in the experiment on K-562 leukemia (10 µM) it was 78.4% (inactive); in the experiment with K-562 leukemia (100 µM) it was 6.4% (active); in the experiment on MALME-3M melanoma (10 µM) it was 99.1% (inactive); with MALME-3M melanoma (100 µM) it was 54.5% (inactive). Also, the growth was 101% (inactive) in the experiment with MDA-MB-231 breast (10 µM); 43% (inactive) with MDA-MB-231 breast (100 µM); 109% (inactive) in the experiment on RXF 393 renal (10 µM); 37.3% (inactive) in the experiment on RXF 393 renal (100 µM); 101% (inactive) in the experiment with SF-268 CNS (10 µM); 54.7% (inactive) in the experiment on SF-268 CNS (100 µM). Further, the growth in the experiment with SF-295 CNS (10 µM) is 94.4% (inactive); in the experiment with SF-295 CNS (100 µM) it was 54.4% (inactive); in the experiment with SF-539 CNS (10 µM) it was 97.3% (inactive); in the experiment with SF-539 CNS (100 µM), 61.1% (inactive); in the experiment with UACC-257 melanoma (10 µM), 92.6% (inactive); with UACC-257 melanoma (100 µM), 42.8% (inactive). Also, the growth in the experiment on M14 melanoma (10 µM) was 97.4% (inactive); in the experiment on M14 melanoma (100 µM), 28.9% (inactive).

With `CCN(CC)CC(=O)Nc1ccc2ncnc(Nc3ccc(Oc4cccc(F)c4)c(Cl)c3)c2c1`, the growth in the experiment with DU-145 prostate (10 µM unless noted) was 57% (inactive); in the experiment with K-562 leukemia (10 µM unless noted), 2.08% (active); in the experiment with MALME-3M melanoma (10 µM unless noted) it was 45.2% (inactive); with MDA-MB-231 breast (10 µM unless noted), 49.3% (inactive); in the experiment with RXF 393 renal (10 µM unless noted), 43.2% (inactive); in the experiment with SF-268 CNS (10 µM unless noted) it was 58.8% (inactive). Moreover, the growth in the experiment with SF-295 CNS (10 µM unless noted) is 87.2% (inactive); in the experiment with SF-539 CNS (10 µM unless noted) it was 83.5% (inactive); with UACC-257 melanoma (10 µM unless noted), 67.2% (inactive); in the experiment on M14 melanoma (10 µM unless noted), -33.8% (active).

Regarding `O=C(Nc1cc(C(F)(F)F)cc(C(F)(F)F)c1)c1cc(Cl)ccc1O`, the growth was 14.4% (inactive) and 5.91% (active) in the experiment with DU-145 prostate (10 µM unless noted); 2.85% (active) and 5.08% (active) with K-562 leukemia (10 µM unless noted); -38.3% (active) and -37.1% (active) in the experiment on MALME-3M melanoma (10 µM unless noted); -11.4% (active) and -22.8% (active) in the experiment on MDA-MB-231 breast (10 µM unless noted); -40% (active) and -5.38% (active) in the experiment on RXF 393 renal (10 µM unless noted); 11.7% (inactive) and -7.95% (active) in the experiment with SF-268 CNS (10 µM unless noted). The growth is -63.1% (active) and -66.9% (active) in the experiment with SF-295 CNS (10 µM unless noted); -31% (active) and -18% (active) with SF-539 CNS (10 µM unless noted); -52.7% (active) and -18.1% (active) with UACC-257 melanoma (10 µM unless noted); -6.08% (active) and -32.7% (active) with M14 melanoma (10 µM unless noted).

Consider `COC(=O)c1c2c(c(C)[n+]([O-])c1C)C(=O)C(NCCN1CCOCC1)=CC2=O`, for which the growth with DU-145 prostate (10 µM unless noted) was 84.3% (inactive); in the experiment on K-562 leukemia (10 µM unless noted), 75.6% (inactive); in the experiment with MALME-3M melanoma (10 µM unless noted), -13.2% (active); in the experiment with MDA-MB-231 breast (10 µM unless noted), 70.8% (inactive); in the experiment on RXF 393 renal (10 µM unless noted), 96.3% (inactive); with SF-268 CNS (10 µM unless noted) it was 79.3% (inactive). In addition, the growth in the experiment with SF-295 CNS (10 µM unless noted) is 82.7% (inactive); in the experiment on SF-539 CNS (10 µM unless noted), 89.5% (inactive); with UACC-257 melanoma (10 µM unless noted) it was 48.4% (inactive); with M14 melanoma (10 µM unless noted) it was 62.9% (inactive).

As to `COc1ccc(-c2csc(NC(=O)CN3CCN(CCO)CC3)n2)cc1NS(=O)(=O)c1cccc2c(N(C)C)cccc12`, the growth with DU-145 prostate (10 µM unless noted) was 78.4% (inactive); with K-562 leukemia (10 µM unless noted), 23.1% (inactive); in the experiment with MALME-3M melanoma (10 µM unless noted) it was -67.9% (active); in the experiment on MDA-MB-231 breast (10 µM unless noted) it was 71.9% (inactive); in the experiment on RXF 393 renal (10 µM unless noted) it was 57.7% (inactive); in the experiment on SF-268 CNS (10 µM unless noted) it was 81.2% (inactive). Further, the growth is 29.7% (inactive) in the experiment on SF-295 CNS (10 µM unless noted), 65.7% (inactive) in the experiment on SF-539 CNS (10 µM unless noted), 68.4% (inactive) in the experiment with UACC-257 melanoma (10 µM unless noted) and -73.6% (active) with M14 melanoma (10 µM unless noted).

In the case of `COc1nc2ccc(C)cc2cc1/C=[N+](\[O-])c1ccccc1`, the growth in the experiment with DU-145 prostate (10 µM unless noted) was 95.5% (inactive); in the experiment on K-562 leukemia (10 µM unless noted) it was 33.6% (inactive); in the experiment on MALME-3M melanoma (10 µM unless noted), 94% (inactive); in the experiment on MDA-MB-231 breast (10 µM unless noted), 78% (inactive); in the experiment with RXF 393 renal (10 µM unless noted), 101% (inactive); with SF-268 CNS (10 µM unless noted), 86.2% (inactive). In addition, the growth in the experiment with SF-295 CNS (10 µM unless noted) is 90.3% (inactive); in the experiment on SF-539 CNS (10 µM unless noted) it was 89.8% (inactive); in the experiment with UACC-257 melanoma (10 µM unless noted), 95.7% (inactive); in the experiment on M14 melanoma (10 µM unless noted), 86.8% (inactive).

For `COc1ccccc1/C=C/C(=O)/C=C/c1ccccc1OC`, the growth in the experiment with DU-145 prostate (10 µM unless noted) was -11.9% (active) and -11.3% (active); in the experiment on K-562 leukemia (10 µM unless noted), 10.9% (inactive); in the experiment on MALME-3M melanoma (10 µM unless noted) it was -33.8% (active) and 2.49% (active); with MDA-MB-231 breast (10 µM unless noted) it was 17.5% (inactive) and 8.92% (active); with RXF 393 renal (10 µM unless noted), -87.5% (active) and -89.7% (active); with SF-268 CNS (10 µM unless noted), 8.73% (active) and 21.3% (inactive). For the same compound, the growth with SF-295 CNS (10 µM unless noted) is 10.4% (inactive) and -31% (active); in the experiment with SF-539 CNS (10 µM unless noted) it was 3.38% (active) and -29.1% (active); with UACC-257 melanoma (10 µM unless noted) it was -29.2% (active) and 6.89% (active); in the experiment on M14 melanoma (10 µM unless noted), 8.11% (active) and -49.7% (active).

Regarding `NC(N)=NC(N)=NCCCc1ccco1`, the growth is 115% (inactive) with DU-145 prostate (10 µM unless noted); 96.8% (inactive) in the experiment with K-562 leukemia (10 µM unless noted); 96.4% (inactive) in the experiment on MALME-3M melanoma (10 µM unless noted); 107% (inactive) in the experiment with MDA-MB-231 breast (10 µM unless noted); 114% (inactive) in the experiment with RXF 393 renal (10 µM unless noted); 94.1% (inactive) in the experiment on SF-268 CNS (10 µM unless noted). The growth in the experiment on SF-295 CNS (10 µM unless noted) was 93.9% (inactive); with SF-539 CNS (10 µM unless noted), 103% (inactive); with UACC-257 melanoma (10 µM unless noted), 99.8% (inactive); in the experiment with M14 melanoma (10 µM unless noted), 111% (inactive).

For the compound `CCNC(=O)Oc1ccc(/C(=C(/C)Cc2ccc(OC)cc2)c2ccc(OCCN(CC)CC)cc2)cc1`, the growth in the experiment with DU-145 prostate (10 µM unless noted) is 77.3% (inactive); with K-562 leukemia (10 µM unless noted), -45.2% (active); with MALME-3M melanoma (10 µM unless noted), -17.8% (active); in the experiment on MDA-MB-231 breast (10 µM unless noted), 45% (inactive); in the experiment with RXF 393 renal (10 µM unless noted), 49.7% (inactive); with SF-268 CNS (10 µM unless noted), 67.1% (inactive). For the same compound, the growth was 40.8% (inactive) with SF-295 CNS (10 µM unless noted), 74.5% (inactive) with SF-539 CNS (10 µM unless noted), -56.3% (active) with UACC-257 melanoma (10 µM unless noted) and -63.6% (active) in the experiment on M14 melanoma (10 µM unless noted).

Consider `O=S(=O)(Nc1cc(Sc2cccc3cccnc23)c(O)c2ccccc12)c1ccc(F)cc1`, for which the growth in the experiment on DU-145 prostate (10 µM unless noted) is -25.4% (active); in the experiment on K-562 leukemia (10 µM unless noted) it was -20.1% (active); with MALME-3M melanoma (10 µM unless noted), -14% (active); in the experiment with MDA-MB-231 breast (10 µM unless noted), 19.6% (inactive); in the experiment with RXF 393 renal (10 µM unless noted) it was -5.08% (active); in the experiment with SF-268 CNS (10 µM unless noted), 8.15% (active). In addition, the growth in the experiment with SF-295 CNS (10 µM unless noted) was 22.1% (inactive); with SF-539 CNS (10 µM unless noted) it was -15.6% (active); in the experiment on UACC-257 melanoma (10 µM unless noted) it was -24.8% (active); with M14 melanoma (10 µM unless noted) it was -42.8% (active).

As for `Clc1ccc(CNc2ccc3nc(CCC4CCCCC4)[nH]c3c2)cc1`, the growth in the experiment on DU-145 prostate (10 µM unless noted) was 83.5% (inactive); in the experiment on K-562 leukemia (10 µM unless noted) it was 6.84% (active); in the experiment on MALME-3M melanoma (10 µM unless noted), 31.4% (inactive); in the experiment with MDA-MB-231 breast (10 µM unless noted), 62.8% (inactive); in the experiment with RXF 393 renal (10 µM unless noted), 52% (inactive); in the experiment on SF-268 CNS (10 µM unless noted), 79% (inactive). For the same compound, the growth with SF-295 CNS (10 µM unless noted) was 73.4% (inactive); with SF-539 CNS (10 µM unless noted) it was 69.6% (inactive); in the experiment with UACC-257 melanoma (10 µM unless noted) it was 71.4% (inactive); in the experiment on M14 melanoma (10 µM unless noted), 45% (inactive).

Take `CC(=O)OC[C@]12CCC(C)(C)C=C1[C@H]1CC[C@@H]3[C@@]4(C)CCCNC(C)(C)[C@@H]4CC[C@@]3(C)[C@]1(C)CC2`: the growth in the experiment on DU-145 prostate (10 µM unless noted) was 87.4% (inactive); in the experiment on K-562 leukemia (10 µM unless noted) it was 14.2% (inactive); in the experiment with MALME-3M melanoma (10 µM unless noted), 41.9% (inactive); in the experiment on MDA-MB-231 breast (10 µM unless noted), 82.1% (inactive); in the experiment with RXF 393 renal (10 µM unless noted), 89.2% (inactive); in the experiment with SF-268 CNS (10 µM unless noted) it was 81.2% (inactive). Besides, the growth in the experiment on SF-295 CNS (10 µM unless noted) was 100% (inactive); in the experiment with SF-539 CNS (10 µM unless noted), 95.2% (inactive); with UACC-257 melanoma (10 µM unless noted), 31.9% (inactive); in the experiment with M14 melanoma (10 µM unless noted), 64.8% (inactive).
